PubChem BioAssay (Tox21)
Values without a mark were called inactive. A call without a number means that no potency is given here. Active and inactive are the calls of the source. Calls come from the whole dose curve; as a rule, active = well fitted curve in the direction sought with a large enough effect in the repeat runs; inconclusive = weak or mixed curves; inactive = flat fitted curve, though single readings scatter.

Assay: qHTS assay to test for compound auto fluorescence at 460 nm (blue) in HepG2 cells (AID 720687)
Conditions: autofluorescence 405/460 nm, 1 h; series mostly up to 91.3 µM
Description: U.S. Tox21 Program National Center for Advancing Translational Sciences [NCATS] NIH Chemical Genomics Center [NCGC] U.S. Environmental Protection Agency [EPA] National Institutes of Environmental Health Sciences [NIEHS] National Toxicology Program [NTP] U.S. Food and Drug Administration [FDA] Tox21 Assay Overview: Compound auto fluorescence often interferes with screening of the compound library against various biological targets and signaling pathways. Some of these compounds may have fluorophoric properties. Such properties may interfere with the assay outputs resulting in false positives and/or negatives. To decrease such complications and ensure the compound activities are relevant in terms of biological response, the Tox21 10K compound library was screened for auto fluorescence. From the fluorophores used as reporter signals in our screening assays, the auto fluorescence equivalencies of compounds against three fluorophores have been evaluated: Triamterene, Fluorescein and Rose Bengal sodium for blue, green and red fluorescence, respectively. The fluorescence intensities were measured using Excitation/Emission wavelengths at 405/460nm, 485/535nm and 540/590nm for blue, green and red labels, respectively. This assay includes the blue fluorescence data.
Tox21 Assay Protocol Summary: 2,000 HepG2 cells in 5 uL of culture medium (MEM containing 10% FBS) per well were dispensed into black wall/clear bottom 1536-well plates using a Multidrop Combi Dispenser (ThermoFisher Scientific, Waltham, MA). The assay plates were incubated overnight at 37 C to allow cell attachment to the well bottom, followed by the transfer of 23 nL compound or DMSO vehicle by a pintool work station (Kalypsys , San Diego, CA). After the assay plates were incubated for 1 hr at 37 C and 5% CO2, fluorescence intensities in the assay plates were measured by an Envision (PerkinElmer, Shelton, CT) plate reader using three labels for measuring blue, green and red fluorescence at […] 460, 535 and 590 nm respectively.

| Structure (SMILES) | Potency | fluorescence, % of fluorescent control |
| --- | --- | --- |
| CCN(CC)S(=O)(=O)c1ccc(C(=O)O)cc1 | inactive | – |
| CN(C)C(=O)C(CCN1CCC(O)(c2ccc(Cl)cc2)CC1)(c1ccccc1)c1ccccc1 | inactive | – |
| CN(C)N=Nc1ccccc1 | inactive | – |
| Nc1nc(F)nc2c1ncn2[C@@H]1O[C@H](CO)[C@@H](O)[C@@H]1O | inactive | – |
| CC(C)CCCCCCN | inactive | – |
| CC(C)N1C(=O)c2ccccc2C1=O | inactive | – |
| c1ccc(CCCc2ccccn2)cc1 | inactive | – |
| NS(=O)(=O)c1cc(C2(O)NC(=O)c3ccccc32)ccc1Cl (stereo not given) | – | -0.125% [at 18.6 µM] |
| CCCCCCC(=O)OCC | inactive | – |
| CC(C)COC(=O)C(C)C | inactive | – |
| FC(F)(F)C(F)(F)C(F)(F)C(F)(F)C(F)(F)C(F)(F)C(F)(F)C(F)(F)C(F)(F)C(F)(F)F | – | 0.105% [at 9.17 µM] |
| O=C1C(CCS(=O)c2ccccc2)C(=O)N(c2ccccc2)N1c1ccccc1 (stereo not given) | – | -0.182% [at 18.6 µM] |
| CC(C)c1ccc2oc3nc(N)c(C(=O)O)cc3c(=O)c2c1 | inactive | – |
| C/C=C1\C(=O)C[C@H]2[C@@H]3CCC4=CC(=O)CC[C@]4(C)[C@H]3CC[C@]12C | inactive | – |
| OC/C=C/c1ccccc1 | inactive | – |
| C[N+](C)(C)CC[N+]1(C)Cc2c(Cl)c(Cl)c(Cl)c(Cl)c2C1 | inactive | – |
| NCCNC(=O)c1ccc(Cl)cn1 | inactive | – |
| CCOC(=O)Cn1c(=O)sc2cccc(Cl)c21 | inactive | – |
| CCCOCC(C)OCC(C)O (stereo not given) | inactive | – |
| COc1cc(C(=O)N2CCOCC2)cc(OC)c1OC | inactive | – |

| Structure (SMILES) | Potency | fluorescence, % of fluorescent control |
| --- | --- | --- |
| O=[N+]([O-])c1ccc(CCO)cc1 | inactive | – |
| C1=C\CC/C=C\CC/C=C\CC/1 | inactive | – |
| Cc1ncc(CSSCc2cnc(C)c(O)c2CO)c(CO)c1O | inactive | – |
| CC(C)CCOC(=O)CC(C)C | inactive | – |
| CC(C)c1cccc(O)c1 | inactive | – |
| CC(C)[C@H](N)C(=O)OCCOCn1cnc2c(=O)[nH]c(N)nc21 | inactive | – |
| C=C(C)C(=O)OCCC(C)OC(=O)C(=C)C (stereo not given) | inactive | – |
| CCC(=O)Nc1cccc(N)c1 | inactive | – |
| CCCC(C)CO (stereo not given) | inactive | – |
| CC(C)c1cccc(C(C)C)c1N | inactive | – |
| O=Cc1ccccc1[N+](=O)[O-] | inactive | – |
| CC1=CC(C)C(C=O)C(C)C1 (stereo not given) | inactive | – |
| CCCCc1ccc(N)cc1 | inactive | – |
| CC/C=C\CCCCO | inactive | – |
| CC(CCO)CCCC(C)(C)O (stereo not given) | inactive | – |
| NC(CS)C(=O)O (stereo not given) | inactive | – |
| COCCOC(=O)CC#N | inactive | – |
| CCCCNc1ccccc1 | inactive | – |
| Nc1nc2c(ncn2CCC(CO)CO)c(=O)[nH]1 | inactive | – |
| OCC(CO)(CO)COCC(CO)(CO)CO | inactive | – |
